Screens deposited in PubChem BioAssay by National Center for Advancing Translational Sciences (NCATS).
This is a sample that favours compounds with a hit; in the whole collection about 11% have one here.
Pf growth 96h – P. falciparum growth inhibition at 96 hour, primary screen for plastid delayed-death inhibitors | P. falciparum luciferase reporter growth, 96 h | Potency, µM (doses to about 28.7 µM), for inactives: at the highest dose activity change, negative = inhibition, hits mostly inhibitors | hit rate 6.9% among 320,000 | AID 504834
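P. falciparum expressing integrated firefly luciferase grown in erythrocytes (2% hematocrit, 0.05% parasitemia final) with compounds for 96 hours at 37 C, 5% CO2. Growth inhibition read as loss of luminescence after adding luciferase detection reagent.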
HCV inhibitor – HCV inhibition; hit rate 3.4% among 340,000; Huh7.5.1 HCVcc-Cre infection, luciferase reporter, 44 h; AID 651820; Potency, µM (series often up to 41.8 µM), for inactives: top-dose activity change, negative = inhibition, most hits filed as inhibitors
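HCVcc-Cre virus at an moi near 0.5 was added right after compound to cells cultured 4 h from seeding (1,000 cells/well). Luciferase activity was determined 44 h later, 15 min after substrate addition at RT.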
AmpC inh no detg – blocks E. coli AmpC beta-lactamase in detergent-free assay; P00811; AmpC nitrocefin hydrolysis, absorbance 480 nm, 0.0001% Triton; Potency, µM (series often up to 57.1 µM), without a hit: top-dose activity change, negative = inhibition, hits mostly inhibitors; hit rate 0.52% among 330,000; AID 485341;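 further: plate controls were no compound for no effect and no enzyme for full effect; nearly all actives have a fitted effect of over 20% in size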
Target sequence (P00811 whole entry, looked up): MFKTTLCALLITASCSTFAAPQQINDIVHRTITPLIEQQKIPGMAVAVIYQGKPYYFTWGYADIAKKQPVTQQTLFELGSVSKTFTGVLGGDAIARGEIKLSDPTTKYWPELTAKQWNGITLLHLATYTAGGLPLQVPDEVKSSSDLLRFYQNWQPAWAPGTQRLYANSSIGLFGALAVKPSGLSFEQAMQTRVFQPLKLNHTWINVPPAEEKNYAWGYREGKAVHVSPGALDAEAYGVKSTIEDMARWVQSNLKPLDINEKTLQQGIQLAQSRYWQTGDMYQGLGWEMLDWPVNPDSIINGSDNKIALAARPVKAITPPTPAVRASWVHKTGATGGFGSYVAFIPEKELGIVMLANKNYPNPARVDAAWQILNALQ
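20 mM phosphate pH 7.0 + 0.01% (detergent screen) or 0.0001% Triton X-100; 5.3 nM AmpC reagent; cpd preinc 15 min RT; nitrocefin (800 uM stock) to start; A480 q20 s × 4 min; Activity was normalised to no-enzyme and no-compound control wells.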
Pf growth 48h – P. falciparum growth inhibition at 48 hours (one generation) | P. falciparum luciferase growth in erythrocytes, 48 h | Potency, µM (series often up to 28.7 µM), without a hit: top-dose activity change, negative = inhibition, most hits filed as inhibitors | hit rate 5.9% among 310,000 | AID 504832
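Erythrocytes infected with P. falciparum carrying an integrated firefly luciferase reporter (2% hematocrit, 0.1% parasitemia final) were exposed to compounds in RPMI 1640 with 0.5% Albumax at 37 C, 5% CO2. Growth inhibition was scored as reduced luminescence.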
AMA1 RON2 block – inhibitors of Plasmodium falciparum AMA1-RON2 interaction | AlphaScreen AMA1-biotinylated RON2 peptide binding | hit rate 0.2% among 360,000 | AID 720542 | Potency, µM (titrated, usually from 58.2 µM), for the others: at the highest dose activity change, negative = inhibition, actives largely listed as inhibitors;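 further: 0% = vehicle wells and -100% = peptide control; nearly all actives have a fitted effect of over 45% in size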
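AMA1 (3D7) with his tag at 25 nM final met compounds first, then biotinylated RON2 peptide at 25 nM; detection used donor plus acceptor beads, 10 µg/mL apiece, read by AlphaScreen after 30 min at room temperature.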
AmpC detergent – blocks E. coli AmpC beta-lactamase in detergent assay | AmpC hydrolysis of nitrocefin, absorbance 480 nm, 0.01% Triton | Potency, µM (top dose mostly 114 µM), inactives show at the top dose activity change, negative = inhibition, usual class: inhibitors | hit rate 0.041% among 370,000 | AID 485294;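 further: 0% = no-compound wells and -100% = no-enzyme wells; nearly all actives have a fitted effect of over 25% in size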
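AmpC (5.3 nM in the dispensed reagent) in 20 mM phosphate pH 7.0 with 0.01% (detergent screen) or 0.0001% Triton X-100 was preincubated with compounds for 15 min at room temperature. Nitrocefin was then added from an 800 uM solution, and hydrolysis was followed at 480 nm.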
* hit, by the source's call; [ ] = dose if it differs, or a comment. The call rests on the fitted dose curve; in most records, active means well fitted curve in the direction sought with a large enough effect; inconclusive means small, poorly fitted or top-dose-only effect, or another doubt; inactive means no such curve, though single readings can be large; an effect the other way counts as inactive or inconclusive. Unless noted, on the % scale 0 is the no-effect control and ±100 the full control effect; potency means the concentration at half of the fitted maximal effect.

CN1CCN(CCCOc2ccc(-c3ccccc3)cc2)CC1 was read as Pf growth 96h -7%, HCV inhibitor 2.8µM*, AmpC inh no detg 52%, Pf growth 48h inconclusive, AMA1 RON2 block -9% and AmpC detergent inconclusive.
Screening CCN(CC)CCCN1C=C2C(=O)C(C)(OC(=O)C3CCCC3)C(=O)C=C2C=C1c1ccsc1 (stereo not drawn) returned Pf growth 96h inconclusive, HCV inhibitor 3%, AmpC inh no detg 48%, Pf growth 48h 10µM*, AMA1 RON2 block -9% and AmpC detergent -5%.
For O=C(OCCN1C(=O)c2ccccc2C1=O)c1ccc(S(=O)(=O)N2CCCCCC2)cc1 the results were Pf growth 96h 3%[5.75 µM], HCV inhibitor 14%, AmpC inh no detg -8%, Pf growth 48h -11%, AMA1 RON2 block -2% and AmpC detergent -4%.
`CC1CCC/C(=C(\C#N)c2nc(-c3cc4ccccc4oc3=O)cs2)C1` (stereo not drawn) gave Pf growth 96h 6.6µM*, HCV inhibitor inconclusive, AmpC inh no detg -32%, Pf growth 48h 296%, AMA1 RON2 block 8%[2.32 µM] and AmpC detergent -8%.
For O=C(c1ccc(S(=O)(=O)c2ccc(F)cc2)c([N+](=O)[O-])c1)N1CCCCCC1 the results were Pf growth 96h -17%, HCV inhibitor inconclusive, AmpC inh no detg 13%, Pf growth 48h 3.3µM*, AMA1 RON2 block -14% and AmpC detergent -12%.
COCC(=O)n1nc(-c2ccccc2)nc1NCc1ccc(N(C)C)cc1 was read as Pf growth 96h inconclusive, HCV inhibitor 4%, AmpC inh no detg -6%, Pf growth 48h 49%, AMA1 RON2 block 22µM* and AmpC detergent 3%.
Screening CN(CCN1CCc2ccccc2C1)Cc1nc(Cc2ccccc2F)no1 returned Pf growth 96h 10µM*, HCV inhibitor -8%, AmpC inh no detg 68%, Pf growth 48h inconclusive, AMA1 RON2 block -6% and AmpC detergent 6%.
Screening COc1ccc(N=C(C)C2=C(O)COC2=O)cc1 returned Pf growth 96h 0.33µM*, HCV inhibitor 21%, AmpC inh no detg -16%, AMA1 RON2 block -5% and AmpC detergent inconclusive.
Cc1cc(CN2CCN(CC(=O)Nc3cc(Cl)ccc3-n3cncn3)CC2)no1 was read as Pf growth 96h 2.1µM*, HCV inhibitor -1%, AmpC inh no detg 7%, Pf growth 48h 2.1µM*, AMA1 RON2 block 23% and AmpC detergent 0%.
COc1ccccc1NC(=O)N1CCN(C(=O)Nc2ccccc2OC)CC1 was read as Pf growth 96h 32%, HCV inhibitor 3%, AmpC inh no detg -15%, Pf growth 48h -14%, AMA1 RON2 block -7% and AmpC detergent -12%.
Screening O=C(NCc1ccc(F)c(F)c1)C1CCC(=O)N(CC2CCCCC2)C1 (stereo not drawn) returned Pf growth 96h 13µM*, AmpC inh no detg 95%, Pf growth 48h 0%, AMA1 RON2 block -2% and AmpC detergent 1%.
For COc1ccc(NC(=O)c2ccccc2Cl)cc1NC(=O)CN1CCOCC1 the results were Pf growth 96h -2%, HCV inhibitor -15%, AmpC inh no detg -3%, Pf growth 48h inconclusive, AMA1 RON2 block 0% and AmpC detergent -12%.
Cc1ccc(CNC(=O)c2ccc3c(O)c(S(=O)(=O)c4ccccc4)c(=O)[nH]c3c2)cc1 was read as AmpC detergent 14%.
`O=C(CSc1nc2[nH]ncc2c(=O)n1-c1ccccc1Br)NCc1ccco1` gave Pf growth 96h 67%, HCV inhibitor 14%, AmpC inh no detg -14%, Pf growth 48h 12µM*, AMA1 RON2 block 0% and AmpC detergent 6%.
Screening O=C(O)c1ccc(/C=C/c2nc3ccccc3c(=O)n2-c2ccc(Br)cc2)cc1 returned Pf growth 96h 13µM*, HCV inhibitor 13%, AmpC inh no detg -32%, Pf growth 48h inconclusive, AMA1 RON2 block -10% and AmpC detergent -1%.
Cc1cc(C)cc(-n2c(SCC(=O)NCc3ccc4c(c3)OCO4)nc3ccccc3c2=O)c1 was read as Pf growth 96h inconclusive, HCV inhibitor 2%, AmpC inh no detg -54%, Pf growth 48h inconclusive, AMA1 RON2 block 0% and AmpC detergent -10%.
Screening CCCCN(CCCC)c1nc2ccccc2nc1C(C#N)C(=O)NCCCOC (stereo not drawn) returned Pf growth 96h inconclusive, HCV inhibitor 6%, AmpC inh no detg 48%, Pf growth 48h inconclusive, AMA1 RON2 block 21% and AmpC detergent 7%.
For O=C(Nc1ccccc1O)C(c1ccccc1)c1ccccc1 the results were Pf growth 96h -2%, HCV inhibitor 13µM*, AmpC inh no detg -40%, Pf growth 48h -11%, AMA1 RON2 block -7% and AmpC detergent 2%.
Cc1ccc(-n2ccnc(NCCc3ccc(S(N)(=O)=O)cc3)c2=O)cc1C was read as AmpC detergent 4%.
Screening O=C(Nc1ccccc1)C1=C[C@H](c2ccccc2)C[C@H](OCc2ccc(CO)cc2)O1 returned Pf growth 96h inconclusive, HCV inhibitor 4%[8.37 µM], AmpC inh no detg -3%, Pf growth 48h inconclusive, AMA1 RON2 block 10% and AmpC detergent 9%.
O=C(Cn1c(-c2ccccc2)c[n+]2ccsc12)c1ccccc1 was read as Pf growth 96h inconclusive, HCV inhibitor -1%, AmpC inh no detg 3%, Pf growth 48h inconclusive, AMA1 RON2 block 5% and AmpC detergent 4%.
`O=C(COCc1cc(-c2ccc(F)cc2)on1)Nc1cc(F)ccc1F` gave AmpC detergent 4%.
Screening CC(C)Cn1nc(NC(=O)c2cccc(Cl)c2)c2cc3ccccc3nc21 returned AmpC detergent -8%.
Screening CCN(CC)c1nc2ccccc2nc1C(C#N)C(=O)NCCCOC (stereo not drawn) returned HCV inhibitor 7.1µM*, AmpC inh no detg 88%, Pf growth 48h inconclusive, AMA1 RON2 block 0% and AmpC detergent 10%.
`COc1ccc(OC)c(NC2=NC3(CCCCC3)N=C(N)N2)c1` gave Pf growth 96h -17%, HCV inhibitor inconclusive, AmpC inh no detg -43%, Pf growth 48h inconclusive, AMA1 RON2 block 10% and AmpC detergent 0%.
`Cc1cc(C)c2c(n1)SCCN2C(=O)Nc1ccc(C(=O)Nc2cc(Cl)ccc2C)cc1` gave AmpC detergent 21%.
COc1ccccc1CCNC(=O)C(=O)NCC(c1ccco1)S(=O)(=O)c1ccc(C)cc1 (stereo not drawn) was read as AmpC detergent 0%.
Screening Cc1ccc(-n2nc3c(=O)n(CCCC(=O)NCc4cccc(Cl)c4)nc(C)c3c2C)cc1 returned Pf growth 96h inconclusive, HCV inhibitor 22µM*, AmpC inh no detg 119%, Pf growth 48h 9.3µM*, AMA1 RON2 block 11% and AmpC detergent 0%.
